Screens: PubChem, National Center for Advancing Translational Sciences (NCATS)
HCMV antiviral = qHTS Assay for inhibitors of the human cytomegalovirus (HCMV); HFF cells, HCMV-luciferase reporter, 72 h; hits give low values; activity change, negative = inhibition, % at 57.5 µM; hit rate 4.5% among 410,000; AID 1259415, 2018; in the data active = activity change below about -60%; inconclusive = no clear call, values can overlap the other calls; inactive = above about -39%; note: % is set by controls: 0 for no effect and ±100 for the full control effect
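After 16 h attachment at 37C, HFF cells received test compound and HCMV-luciferase (1 PFU/cell); reporter luminescence read 72 h later, data normalized against buffer-only and known inhibitor Salinomycin.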
FMDV antiviral = High Throughput Screening for Foot and Mouth Disease Virus Antivirals | FMDV antiviral cell-based qHTS | Potency, µM (top dose mostly 57.9 µM), without a hit: top-dose activity change, negative = inhibition, most hits filed as inhibitors | hit rate 1.2% among 410,000; calls by dose curve; tested in HEK293T cells; note: read-out not given here; potency is the fitted concentration of half-maximal effect; % is set by controls: 0 for no effect and ±100 for the full control effect; nearly all actives have a fitted effect of over 45% in size
SARS PLpro yeast = qHTS of Yeast-based Assay for SARS-CoV PLP; S. cerevisiae expressing SARS-CoV PLpro, growth rescue; Potency, µM (doses to about 32.9 µM), without a hit: top-dose activity, positive = growth rescue, actives largely listed as activators; hit rate 0.19% among 330,000; calls by dose curve; note: potency is the fitted concentration of half-maximal effect; 0% is about no effect; nearly all actives have a fitted effect of over 55% in size
Marburg entry inh = qHTS for inhibitors of binding or entry into cells for Marburg Virus | Marburg virus pseudotyped entry inhibition, cell reporter | Potency, µM (highest dose often 37.8 µM), inactives show at the highest dose activity change, negative = inhibition, most hits filed as inhibitors | hit rate 1.8% among 300,000 | AID 540276, 2011; calls by dose curve; tested in HEK293 cells; note: potency is the fitted concentration of half-maximal effect; % is set by controls: 0 for no effect and ±100 for the full control effect
HCV inhibitor = qHTS Assay for Inhibitors of Hepatitis C Virus (HCV). Potency, µM (titrated, usually from 41.8 µM), for the others: top-dose activity change, negative = inhibition, most hits filed as inhibitors. AID 651820, 2012. hit rate 3.4% among 340,000. Huh7.5.1 HCVcc-Cre infection, luciferase reporter, 44 h; active = well fitted inhibition curve with a large enough effect; inconclusive = small, poorly fitted or top-dose-only effect, or another doubt; inactive = no such curve, though single readings can be large or run the other way; note: potency is the fitted concentration of half-maximal effect; % is set by controls: 0 for no effect and ±100 for the full control effect
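A cell-based infection assay in which seeded cells (1,000 per well) receive test compound after 4 h, are inoculated with HCVcc-Cre at approximately 0.5 moi, and are incubated 44 h before luminescence detection.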
LASV entry inh = qHTS for Inhibitors of binding or entry into cells for Lassa Virus; Lassa virus pseudotype entry inhibition, cell reporter; Potency, µM (doses to about 37.9 µM), for the others: top-dose activity change, negative = inhibition, usual class: inhibitors; hit rate 1.2% among 300,000; AID 540256, 2011; calls by dose curve; tested in HEK293 cells; note: potency is the fitted concentration of half-maximal effect; % is set by controls: 0 for no effect and ±100 for the full control effect; nearly all actives have a fitted effect of over 50% in size
Active calls of the source: *; ? = inconclusive; · = no result given; [ ] = dose if it differs, or a comment. In the library only some 8% were active in any assay of this set; here they are far more common.

SMILES | HCMV antiviral | FMDV antiviral | SARS PLpro yeast | Marburg entry inh | HCV inhibitor | LASV entry inh
N#C/C(C(N)=O)=c1/ccc2c(c1)N1C3=C(CCCC3)CC3CCCCC31N=2 (stereo unspecified) | -68* | ? | 0% | 1% | 1% | -18%
CC(=O)N1c2c(cc(Br)cc2S(=O)(=O)NCc2ccc(C)cc2)CC1C (stereo unspecified) | -66* | 4% | -2% | -16%[46.1 µM] | -8% | ·
COc1ccc(NC(=O)c2nc(SC)ncc2Cl)cc1 | 0 | 24% | -1% | · | -4% | ·
OC1C=C2CCN3Cc4cc5c(cc4C(C1O)C23)OCO5 (stereo unspecified) | · | -11% | · | · | · | ·
Cc1cccc(N2CCN(Cc3nc(-c4cccc(Cl)c4)oc3C)CC2)n1 | 0 | -1% | 0% | 7.1µM* | ? | -21%
COc1cccc(C2C(C(=O)/C=C/c3ccco3)=C(O)C(=O)N2CCN2CCOCC2)c1 (stereo unspecified) | 0 | -4% | 0% | 11%[46.1 µM] | -3% | 19%[46.1 µM]
Cn1nnc(NC(=O)c2ccc3ccccc3c2)n1 | 34 | 35% | 2% | ? | -22% | 10%
O=c1c(N2CCCCC2)csc2ccc(F)cc12 | 11 | 34% | · | · | · | 28%[46.1 µM]
CC(=Nc1ccccc1C(F)(F)F)c1ccncc1 | 56 | -15% | 2% | ? | 5% | 21%[46.1 µM]
NC(Cc1ccc(O)c(O)c1)C(=O)O (stereo unspecified) | · | -28% | · | · | · | ·
COc1ccc(CCNC(=O)CCCn2c(SCC#N)nc3ccccc3c2=O)cc1OC | -33 | -22% | 4% | -5% | -18% | -9%
O=C(NCC(c1cccnc1)N1CCc2ccccc21)C(=O)Nc1ccccc1F (stereo unspecified) | 7 | -18% | · | · | · | 1%[46.1 µM]
Oc1ccc(/C=N/Nc2cc(N3CCCC3)nc(N3CCCC3)n2)cc1 | ? | · | 2% | ? | ? | -26%
CCn1c2ccccc2c2cc(/C=N/n3cnnc3)ccc21 | -24 | · | -12% | ? | 7.9µM* | -15%
COc1ccc(C(=O)N/C(=C\c2cn(S(=O)(=O)N(C)C)c3ccccc23)C(=O)N2CCN(C)CC2)cc1 | -9 | -13% | 0% | · | 7% | ·
COc1ccc(C)cc1NC(=O)CN1C(=O)C(=O)N(C2CCCC2)C1=O | -11 | -13% | -6% | · | 22% | ·
CC(=O)NC(NC(=S)Nc1ccc(N=Nc2ccccc2C)cc1C)C(Cl)(Cl)Cl (stereo unspecified) | 25 | 20% | -2% | ? | ? | -19%
CC1CC(=O)c2c(cc3c(-c4c(O)cc(O)c5c(O)c6c(cc45)OC(C)CC6=O)c(O)cc(O)c3c2O)O1 (stereo unspecified) | · | 35µM* | 0% | · | 4.5µM* | ·
Cc1ccc(-n2nc3cc(C)c(N)cc3n2)cc1 | -16 | -60% | -4% | ? | -21% | 13µM*
O=C(c1cc(COc2ccc(F)cc2Cl)on1)N1CCCCCC1 | 70 | 42% | ? | · | ? | ·
COc1cccc(N2CCN(S(=O)(=O)c3ccc(-c4cc(C(F)(F)F)on4)s3)CC2)c1 | 19 | -11% | · | · | · | 10%[46.1 µM]
Nc1c(Br)cc2c(c1Br)C(O)c1ccccc1-2 (stereo unspecified) | 96 | 3% | · | 3% | ? | 13%[46.1 µM]
O=C(c1cc(COc2ccc(F)cc2Cl)on1)N(Cc1ccncc1)CC1CCCO1 (stereo unspecified) | -61* | -15% | 0% | -15%[46.1 µM] | ? | ?
COCCCNC(=O)c1csc([C@H]2C[C@H](O)[C@@H](CO)O2)n1 | -100* | -5% | · | · | · | ·
N#Cc1ccsc1NC(=O)CN1C(=O)NC2(CCCCC2)C1=O | -25 | 3% | · | · | 3% | ·
C(=C\c1nnc2c3ccccc3ncn12)/c1ccccc1 | ? | -5% | -10% | ? | ? | ?
COC(=O)c1cccc(Nc2c3c(nc4ccccc24)CCC3)c1 | -20 | ? | -3% | ? | 3.2µM* | ?
